# Measurements reported in PMC4552634, “A New Set of Chemical Starting Points with Plasmodium falciparum Transmission-Blocking Potential for Antimalarial Drug Discovery” (PLoS ONE, 2015).
# Among all 13,000 compounds or so, about 3,200 (25%) showed an effect of 50% or more. Some of the results follow.
# Tested on: P. falciparum stage V gametocytes
# Set-up: BacTiter-Glo ATP luminescence viability of purified stage V gametocytes in 384-well plates, per cent inhibition versus DMSO
# Conditions: 48 h, 5 µM; inhibitor
row,Structure (SMILES),% Inhibition
1,COc1cccc(CN2CCC(C(=O)Nc3ccc(-c4nc5ccccc5[nH]4)cc3)CC2)c1 [TCMDC-124615],-54.81%
2,CCC(N)(C#Cc1ccc(-c2c(C)[nH]c(C)c(Br)c2=O)cc1)CC [TCMDC-134693],83.96%
3,O=C(/C=C/c1ccc(Cl)c(Cl)c1)NC1CCN(Cc2ccc(O)cc2)C1 (stereo not drawn) [TCMDC-141739],26.39%
4,Cc1cc(CN2CC[C@H](NC(=O)c3ccc(Cl)c(Cl)c3)C2)ccc1OCCCN(C)C [TCMDC-140278],26.92%
5,Cc1cc(N[C@@H](Cc2ccccc2)C(=O)NCc2cccc(F)c2)nc(Nc2ccccc2)n1 [TCMDC-134857],-8.236%
6,Cc1ccc(-n2c(C)nc3c(Nc4ccc(-c5ccncc5)cc4)ncnc32)c(C)c1 [TCMDC-136289],103.3%
7,CN1CCCC(OC(=O)c2ccccc2)C1 (stereo not drawn) [TCMDC-125511],3.276%
8,O=C(O)C(F)(F)F.c1cc(-c2ccc(CN3CCN(c4ccncc4)CC3)cc2)cc(-c2nc3ccccc3[nH]2)c1 [TCMDC-132556],5.696%
9,CC1(C)N=C(N)N=C(N)N1OCCc1ccccc1 [TCMDC-131597],-4.135%
10,Cc1nc(C)c(CC(=O)Nc2ccc(-c3cccc(-c4nc5c(C)cccc5[nH]4)c3)cc2)s1 [TCMDC-136998],88.79%
11,Cc1cccc2nc(-c3ccc(-c4ccc(NC(=O)CN5CCN(C)CC5)cc4)s3)[nH]c12 [TCMDC-136987],-6.57%
12,Cc1ccc(Nc2nc(N/N=C/c3cccc([N+](=O)[O-])c3)nc(Nc3ccccc3)n2)c(C)c1 [TCMDC-124206],1.923%
13,CS(=O)(=O)c1ccc(OCCCN(Cc2ccccc2C(F)(F)F)c2ccc(C#N)c(C(F)(F)F)c2)cc1 [TCMDC-135467],19.91%
14,CC(=O)CSC(C=Cc1ccc(N(C)C)cc1)=Nc1ccccc1 [TCMDC-137558],-4.21%
15,Cc1cccc(-c2nc3[nH]c(=O)cc(NC(=O)C(C)C)n3n2)c1 [TCMDC-125001],-2.254%
16,NOCCCOc1ccccc1 [TCMDC-123474],-11.28%
17,O=S(=O)(NCCN1CCCC1)c1cccc(-c2cccc(CNCCc3cccs3)c2)c1 [TCMDC-132378],78.26%
18,O=C(Nc1ccc(N2CCN(Cc3ccccc3Cl)CC2)cc1)c1ccc([N+](=O)[O-])o1 [TCMDC-125230],2.358%
19,CCOC(=O)c1ccc(NC(=O)N[C@H]2CCN(CCCCCNC(=O)/C=C/c3ccc(Cl)c(Cl)c3)C2)cc1 [TCMDC-139511],97.51%
20,O=C(Nc1nc(-c2ccccn2)cc2ccccc12)c1cccc(Cl)c1 [TCMDC-123886],116.1%
21,COc1cc2c(cc1C(F)(F)F)N(C(=O)Nc1cc(Br)cc(-c3cccnc3)c1)CC2 [TCMDC-139024],0.01985%
22,C=CCOC(=O)N1CCC(CNCc2cccc(-c3ccc(-c4nc5cccc(C)c5[nH]4)cc3)c2)C1.O=C(O)C(F)(F)F (stereo not drawn) [TCMDC-133040],4.148%
23,Cc1cc(N)nc2cc(CNCCc3ccccc3Br)ccc12 [TCMDC-138095],22.25%

row,Structure (SMILES),% Inhibition
1,CC(=NN=C(N)N)c1ccc2c(c1)Cc1ccccc1-2 [TCMDC-137666],27.22%
2,O=C(c1ccc(Cl)cc1)C1CCN(CCCOc2ccc3c(c2)CCNCC3)CC1 [TCMDC-141781],60.35%
3,Nc1nc(N)c2c(Oc3cccnc3)cccc2n1 [TCMDC-137990],-4.996%
4,COCCNC(=O)c1ccc(OC2CCN(CC(C)=Cc3ccccc3)CC2)c(Cl)c1 [TCMDC-124691],9.67%
5,COc1ccccc1CNc1ncc(-c2ccsc2)c(-c2nccs2)n1 [TCMDC-125376],13.46%
6,Cc1cccc2c3c([nH]c12)C1(CCN(Cc2ccccc2)CC1)NC(C(=O)NCc1ccccc1)C3 (stereo not drawn) [TCMDC-141244],-26.21%
7,Cc1cccc(-c2cc3cc(Nc4ccnc5cc(-c6nccs6)ccc45)ccc3[nH]2)c1 [TCMDC-138348],-37.38%
8,CCCCCCNc1cc(C)nc2ccc(OC)cc12.Cl [TCMDC-137623],-4.593%
9,CCCc1ccc2c(c1O)CCC(N(CCC)CCC)C2 (stereo not drawn) [TCMDC-138031],-27.54%
10,Cc1cccc(-n2c(=O)c3c4c(sc3n3c(SCCC(C)C)nnc23)CCCC4)c1 [TCMDC-125651],34.66%
11,Cc1ccc(S(=O)(=O)Nc2ccc(Nc3nccc(Nc4cccc5[nH]ncc45)n3)cc2)cc1 [TCMDC-136297],-19.92%
12,Cc1[nH]c(C)c(-c2ccc(-c3cccc(OC(F)(F)F)c3)nc2)c(=O)c1Cl [TCMDC-136286],5.058%
13,O=C(N[C@@H](Cc1ccccc1)C(=O)NCCN1CCCCC1)c1ccc(O)c(-c2cccc(C(F)(F)F)c2)c1 [TCMDC-140816],36.65%
14,COc1ccccc1CCNc1nc(C)cc(N[C@@H](CC(C)C)C(=O)NCc2cccs2)n1 [TCMDC-134806],64.45%
15,Cc1cc(N2CCNCC2)c2cc(NC(=O)Nc3ccc(Cl)c(Cl)c3)ccc2n1 [TCMDC-139533],55.92%
16,COc1ccccc1Nc1nc(C)cc(NCc2ccc(-n3ccnc3)cc2)n1 [TCMDC-133452],11.88%
17,COc1csc2cc(Br)ccc12 [TCMDC-139000],9.347%
18,CC(C)CCN1CCC(Oc2cccc(NC(=O)c3ccc(C(F)(F)F)cc3)c2)CC1 [TCMDC-133738],13.2%
19,CC[C@H]1CN2CC[C@H]1C[C@H]2[C@H](O)c1cc(-c2ccccc2C(F)(F)F)nc2ccc(OC)cc12 [TCMDC-141198],-3.019%
20,Cc1cccc2nc(-c3cccc(-c4ccc(C(=O)N5CCCCC5C(C)O)cc4)c3)[nH]c12 (stereo not drawn) [TCMDC-132336],92.31%
21,N#Cc1ccc2c(c1)CCN(CCC1CCC(NC(=O)/C=C/c3nc4ccccc4s3)CC1)CC2 (stereo not drawn) [TCMDC-139686],-32.82%
22,CC(O)C1CCCCN1C(=O)c1cccc(-c2cccc(-c3nc4cc(F)ccc4[nH]3)c2)c1 (stereo not drawn) [TCMDC-132339],25.33%
23,COc1cccc(Nc2nc(N)c3ccccc3n2)c1.Cl [TCMDC-123746],24.77%

row,Structure (SMILES),% Inhibition
1,COc1cc(OC)c2c(C)cc(NCCCn3ccnc3)nc2c1 [TCMDC-125762],61.26%
2,CCOc1ccc(-c2nc(NC(=O)Cc3cccc(OC)c3)sc2C)cc1 [TCMDC-123618],-21.09%
3,COc1cc(C(=O)NC2CCN(Cc3ccccc3)CC2)ccc1-c1nc2c(Cl)cc(C(F)(F)F)cc2[nH]1 [TCMDC-140085],-15.98%
4,CCOc1ccc(C(=O)Nc2nonc2-c2ccc(OC)c(OC)c2)cc1 [TCMDC-125402],33.5%
5,N#Cc1cc(C(=O)Nc2ccccc2)c(N)nc1SCC(=O)Nc1ccc(Br)cc1 [TCMDC-124873],-53.64%
6,COc1cc(Cc2cnc(N)nc2N)cc(OCCCCCC(N)=O)c1OC [TCMDC-137361],38.24%
7,CC(C)[C@H](NC(=O)c1c(F)cccc1F)C(=O)Nc1ccc(Cc2nc3ccccc3s2)cc1 [TCMDC-125031],63.22%
8,NC(=O)c1ccccc1OCC(=O)Nc1cccc(-c2cccc(-c3nc4ccccc4[nH]3)c2)c1 [TCMDC-132127],20.22%
9,CS(=O)(=O)CCNCc1cccc(-c2ccc3c(Nc4ccc(Oc5ccccc5)cc4)ccnc3c2)c1 [TCMDC-138477],27.24%
10,Cc1ccc(F)c(NC(=O)c2c(-c3c(F)cccc3Cl)noc2C)c1 [TCMDC-125643],-20.89%
11,COc1nc(Nc2cccc(C)c2)nc(OC)n1 [TCMDC-124204],-12.01%
12,C=CCn1c(=N)c(C(=O)NC2CCCCC2)cc2c(=O)n3cccc(C)c3nc21 [TCMDC-125083],96.68%
13,CN1CCN(c2ccnc3ccc(NC(=O)Cc4cccc(Cl)c4Cl)cc23)CC1 [TCMDC-139274],-28.12%
14,Cc1cccc2nc(-c3ccc(-c4ccc(CNCc5cnn(-c6ccccc6)n5)cc4)s3)[nH]c12.O=C(O)C(F)(F)F [TCMDC-132967],11.48%
15,COc1cccc(CCNc2nc(NCc3ccccc3)c3cc(OC)c(OC)cc3n2)c1 [TCMDC-135267],71.62%
16,Cc1nc(-c2ccc(-c3ccc(C(=O)Nc4ccc5c(c4)C4(CCNCC4)CO5)cc3)c(C)c2)no1 [TCMDC-138993],45.43%
17,COc1ccc(C(=O)C2CCN(CCCCNC(=O)c3ccc(NC(=O)c4cc(Cl)cc(Cl)c4)cc3)CC2)cc1 [TCMDC-138228],-14.09%
18,CC(C)CNc1nc(N)nc2ccc3c(ccn3CC(C)C)c12 [TCMDC-137731],87.39%
19,Cc1cc2c(cc1C(F)(F)F)N(C(=O)Nc1cc(C(=O)NCCN(C)C)cc(C(F)(F)F)c1)CC2 [TCMDC-139884],20.84%
20,CCc1cc2c3c(N)nc(N)nc3ccc2n1CC [TCMDC-137851],94.91%
21,NC(N)=NN=Cc1c[nH]c2ccc(-c3ccccc3)cc12 [TCMDC-138961],-59.33%
22,Nc1cccc(CNCc2ccc(-c3ccc(-c4nc5ccccc5[nH]4)s3)cc2)c1 [TCMDC-132927],-10.94%
23,O=C(CCCCCNC(=O)c1ccc(O)c(-c2cccc(C(F)(F)F)c2)c1)NCCN1CCCCC1 [TCMDC-140814],-2.677%
